FBA Mtb inh: Mtb FBA enzyme inhibitors, primary screen, biochemical, fluorescence, strain H37Rv | 360,000 compounds, 2.3% hits | Fructose-bisphosphate aldolase (Mycobacterium tuberculosis (strain ATCC 25618 / H37Rv)), … | inhibition, % at 1 µM | purified M. tuberculosis FBA, fluorescence read-out;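 further: 0% = vehicle and 100% = reference inhibitor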
Rv3671c inh: Rv3671c serine protease inhibitors, primary screen, biochemical, fluorescence polarization, M. tuberculosis H37Rv | P9WHR9 | inhibition, % at 5.96 µM | 320,000 compounds, 0.048% hits; in the data active means inhibition above about 38%;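 further: extracellular domain of Rv3671c used as enzyme; 0% = enzyme with DMSO and 100% = no enzyme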
BH1578 lux ind: inducers of Vibrio cholerae quorum light production without autoinducers, primary screen, BH1578 luxS cqsA deficient, single point. activation, % at 18.7 µM. AID 588436, 2011. V. cholerae BH1578 lux reporter, luminescence, 6 h. 350,000 compounds, 0.16% hits; in the data active means activation mostly above about 9.7%, no sharp cut-off
Mtb UGM inh: M. tuberculosis UGM enzyme inhibitors, primary screen, biochemical, fluorescence polarization, single point; purified UGM, fluorescence polarization probe displacement; inhibition, % at 10 µM; 320,000 compounds, 0.06% hits; AID 504406, 2011; in the data active means inhibition above about 10%, passing the limit was not always enough
GDH-TPI counter-1: GDH-TPI coupling enzyme inhibitors, primary screen, artefact control for M. tuberculosis FBA inhibitor project, biochemical, absorbance, full deck. 360,000 compounds, 1.2% hits. inhibition, % at 4.8 µM. GDH-TPI coupled enzyme counterscreen, NADH absorbance; in the data active means inhibition above about 30%;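 further: 0% = DMSO wells and 100% = wells lacking the enzyme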
RecA intein inh: Mtb RecA intein splicing inhibitors, primary screen, biochemical, fluorescence, HTS | Protein RecA (Mycobacterium tuberculosis (strain ATCC 25618 / H37Rv)), P9WHJ3 | cell-free RecA intein splicing | inhibition, % (test concentration not listed) | 290,000 compounds, 0.75% hits | AID 2221, 2009; in the data active means inhibition above about 30%;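 further: 0% = vehicle wells and 100% = reference inhibitor control wells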
Target sequence (P9WHJ3 whole entry, looked up): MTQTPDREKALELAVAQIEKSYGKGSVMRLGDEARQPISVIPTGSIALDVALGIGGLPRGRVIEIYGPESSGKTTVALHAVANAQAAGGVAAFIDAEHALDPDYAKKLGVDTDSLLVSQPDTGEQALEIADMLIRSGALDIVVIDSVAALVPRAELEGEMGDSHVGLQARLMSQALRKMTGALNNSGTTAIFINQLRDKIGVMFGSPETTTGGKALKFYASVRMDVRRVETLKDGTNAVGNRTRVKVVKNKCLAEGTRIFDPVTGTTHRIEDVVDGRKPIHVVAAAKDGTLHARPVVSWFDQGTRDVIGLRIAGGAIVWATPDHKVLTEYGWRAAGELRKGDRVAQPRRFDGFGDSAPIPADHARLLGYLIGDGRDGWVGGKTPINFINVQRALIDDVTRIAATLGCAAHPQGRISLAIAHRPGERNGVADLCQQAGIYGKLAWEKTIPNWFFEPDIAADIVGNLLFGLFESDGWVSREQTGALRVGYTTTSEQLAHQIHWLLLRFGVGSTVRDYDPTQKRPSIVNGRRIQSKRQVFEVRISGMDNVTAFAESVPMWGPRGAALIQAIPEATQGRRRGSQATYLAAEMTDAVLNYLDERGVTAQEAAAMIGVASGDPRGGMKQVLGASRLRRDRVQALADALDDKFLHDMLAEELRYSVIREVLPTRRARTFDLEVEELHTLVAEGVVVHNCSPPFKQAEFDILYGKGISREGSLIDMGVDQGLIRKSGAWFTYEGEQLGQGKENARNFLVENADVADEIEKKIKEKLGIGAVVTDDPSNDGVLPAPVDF
Mtb FBA inh conf: M. tuberculosis aldolase blockers, biochemical, fluorescence, strain H37Rv, confirmation; shares compounds with FBA Mtb inh; purified M. tuberculosis FBA, fluorescence read-out; inhibition, % at 1 µM; 5,600 compounds, 78% hits;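 further: 0% = vehicle wells and 100% = reference inhibitor wells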
GDH-TPI counter-2: GDH-TPI coupling enzyme inhibitors, artefact control for M. tuberculosis FBA inhibitor project, biochemical, fluorescence, high throughput; AID 652141, 2013; inhibition, % at 1 µM; shares compounds with FBA Mtb inh; 5,600 compounds, 81% hits; GDH-TPI coupled enzyme counterscreen; in the data active means inhibition above about 10%
GDH-TPI dose: GDH-TPI coupling enzyme inhibitors, dose response, artefact control for M. tuberculosis FBA inhibitor project, biochemical, fluorescence, IC50; GDH-TPI coupled enzyme assay, artifact counterscreen; 170 compounds, 79% hits; AID 652145, 2013; IC50, µM; shares compounds with FBA Mtb inh; call rule not given here
* hit, by the source's call. In the library only some 4.1% were active in any assay of this set; here they are far more common. Unless noted, no stated cut-off is given here; in the data, active means inhibition above about 27%; inactive means the rest.

Cc1cc2occ(CC(=O)N(C)CC(=O)Nc3cccc(F)c3)c2cc1C was read as FBA Mtb inh 2.4, Rv3671c inh 2.5, BH1578 lux ind 3.6, Mtb UGM inh -0.7, GDH-TPI counter-1 1.0 and RecA intein inh -0.5.
For C=CCNC(=O)c1cc2c(=O)n3cccc(C)c3nc2s1 the results were FBA Mtb inh 93.1*, Rv3671c inh -6.8, BH1578 lux ind inactive, Mtb UGM inh -0.7, GDH-TPI counter-1 17.8, RecA intein inh -36.2, Mtb FBA inh conf 164.8* and GDH-TPI counter-2 133.2*.
CN(C)c1ncnc2c1C(c1ccccc1)C(C)(C)O2 (stereo unspecified) was read as FBA Mtb inh -2.7, BH1578 lux ind inactive and GDH-TPI counter-1 0.5.
Cc1cc(C)c(NC(=O)CNC(=O)COC(=O)Cc2ccccc2C)c(C)c1 was read as FBA Mtb inh 7.3, Rv3671c inh 5.0, BH1578 lux ind 1.2, Mtb UGM inh 1.3 and GDH-TPI counter-1 9.8.
`CCCNC(=O)C1(C)CCCN(C(=O)c2cc(C(C)(C)C)nn2C)C1` (stereo unspecified) gave FBA Mtb inh -1.2, BH1578 lux ind inactive and GDH-TPI counter-1 4.9.
`CCCCCCNC(=O)C(C#N)c1nc2ccccc2nc1N1CCCC1` (stereo unspecified) gave FBA Mtb inh 3.9, Rv3671c inh -3.0, BH1578 lux ind inactive, Mtb UGM inh 2.1, GDH-TPI counter-1 4.8 and RecA intein inh -36.8.
N#CC(C(=O)CCN1C(=O)C2CC=CCC2C1=O)c1nc2ccccc2[nH]1 (stereo unspecified) was read as FBA Mtb inh 47.3*, Rv3671c inh 5.1, BH1578 lux ind 10.0, Mtb UGM inh 0.1, GDH-TPI counter-1 18.9, Mtb FBA inh conf 26.0 and GDH-TPI counter-2 19.9*.
`CCOC1(OCC)C(c2ccc(N)cc2)C(C#N)(C#N)C1(OCC)OCC` (stereo unspecified) gave FBA Mtb inh -1.0, Rv3671c inh -0.5, BH1578 lux ind -6.7, Mtb UGM inh -3.7 and GDH-TPI counter-1 13.8.
For O=C1NC(c2ccccc2Cl)Nc2ccccc21 (stereo unspecified) the results were FBA Mtb inh 57.3*, Rv3671c inh 1.8, BH1578 lux ind -0.2, Mtb UGM inh 0.8, GDH-TPI counter-1 -7.1, RecA intein inh -1.5, Mtb FBA inh conf 114.3* and GDH-TPI counter-2 99.8*.
CCN(CC)CCCN(Cc1cc2cc(OC)c(OC)cc2[nH]c1=O)C(=O)Nc1ccccc1 was read as FBA Mtb inh 13.2, Rv3671c inh 1.7, BH1578 lux ind 2.4, Mtb UGM inh 1.1, GDH-TPI counter-1 14.1 and RecA intein inh -0.5.
For O=c1[nH]c2cc3c(cc2cc1CN(Cc1nnnn1CC1CCCO1)C1CCCC1)OCO3 (stereo unspecified) the results were FBA Mtb inh 75.6*, Rv3671c inh -8.7, BH1578 lux ind -1.4, Mtb UGM inh 1.3, GDH-TPI counter-1 11.5, RecA intein inh -11.9, Mtb FBA inh conf 33.3* and GDH-TPI counter-2 28.9*.
Screening Cc1nc2ccccc2c(=O)n1N returned FBA Mtb inh 3.2, Rv3671c inh 3.5, BH1578 lux ind 4.2, Mtb UGM inh 1.6, GDH-TPI counter-1 -5.7 and RecA intein inh -0.4.
CCCC(=O)Nc1ccc2oc(-c3cncc(Br)c3)nc2c1 was read as FBA Mtb inh 40.3*, Rv3671c inh 5.2, BH1578 lux ind inactive, Mtb UGM inh 0.3, GDH-TPI counter-1 0.0, RecA intein inh -3.5, Mtb FBA inh conf 172.0* and GDH-TPI counter-2 132.3*.
For N#Cc1ccc(S(=O)(=O)N2CCN(C(=O)c3cn(-c4ccccc4)nc3-c3cccnc3)CC2)cc1 the results were FBA Mtb inh -1.5, BH1578 lux ind -4.2 and GDH-TPI counter-1 3.2.
Screening O=C(NCC1CCCO1)c1cc2cc(F)ccc2[nH]1 (stereo unspecified) returned FBA Mtb inh 18.2, Rv3671c inh -11.7, BH1578 lux ind -0.6, Mtb UGM inh -0.2, GDH-TPI counter-1 -5.1 and RecA intein inh 0.9.
Screening COCc1cc(=O)n2[nH]c(-c3ccco3)cc2n1 returned FBA Mtb inh 33.6*, Rv3671c inh 3.2, BH1578 lux ind inactive, Mtb UGM inh -1.8, GDH-TPI counter-1 6.1, RecA intein inh 3.9, Mtb FBA inh conf 9.8 and GDH-TPI counter-2 3.9.
`CCc1ccc2c(c1)c1nnc(NN)nc1n2C` gave FBA Mtb inh 2.4, Rv3671c inh 0.8, BH1578 lux ind 1.3, Mtb UGM inh -3.5, GDH-TPI counter-1 22.8 and RecA intein inh 1.8.
For COc1ccccc1CNC(=O)CCC1N=C2c3ccccc3N=C(SCC(=O)NCC3CCCO3)N2C1=O (stereo unspecified) the results were FBA Mtb inh 5.9, Rv3671c inh -7.8, BH1578 lux ind -0.2, Mtb UGM inh 0.2, GDH-TPI counter-1 7.4 and RecA intein inh -2.1.
`CCOc1ccc2[nH]c3c(N4CCc5ccccc5C4)ncnc3c2c1` gave FBA Mtb inh 32.4*, Rv3671c inh 12.4, BH1578 lux ind -0.1, Mtb UGM inh 0.8, GDH-TPI counter-1 10.2, RecA intein inh 19.5, Mtb FBA inh conf active and GDH-TPI counter-2 active.
Cc1cc2c(c(N)n1)c(=O)oc1ccccc12 was read as FBA Mtb inh 39.8*, Rv3671c inh -4.0, BH1578 lux ind inactive, Mtb UGM inh 3.5, GDH-TPI counter-1 17.9, RecA intein inh 0.0, Mtb FBA inh conf -0.4 and GDH-TPI counter-2 -0.5.
For CC(C)(C)C(=O)OC[N+](C)(C)CCOC(=O)C(O)(c1ccccc1)C1CCCC1 (stereo unspecified) the results were FBA Mtb inh 0.8, Rv3671c inh 0.5, BH1578 lux ind -0.2, Mtb UGM inh -0.6, GDH-TPI counter-1 -6.8 and RecA intein inh 1.5.

Assay outcomes: PubChem, several laboratories
